Source: PubChem BioAssay AID1159580 (chemical genetic matrix, 2015)
Values joined by “and” are separate entries in the source; they are usually repeats but may differ in a detail not shown here. Equal values may be shown once. Among all 5,500 compounds or so, about 2,000 (36%) were called active. About 18% were inconclusive and are not listed. Cut-off read from the data, not from the text of the source: active = normalized growth mostly below about 0.91 (no sharp cut-off); inconclusive = no clear call, values can overlap the other calls; inactive = mostly above about 0.92. Some of the results follow.

Assay: chemical genetic growth profiling, strain panel (AID 1159580);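 note: tested at 20 µM; growth read once vehicle control cultures reached saturation at 30 °C; 1 = growth at the plate median or of vehicle wells; lower values mean less growth of the strain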
Settings: S. cerevisiae deletion strains, growth OD

Measured: normalized growth

C#CC1(O)CCC2C3CCC4=CC(=O)CCC4(C)C3CCC21C (stereo unspecified)
active: locus YDR137W, strain rgp1, stronger effect = lower value 1.19 [resistant]
inactive: locus YAL021C, strain ccr4, stronger effect = lower value 0.973 | locus YAL026C, strain drs2, stronger effect = lower value 0.982 | locus YAL030W, strain snc1, stronger effect = lower value 0.995 | locus YBL061C, strain skt5, stronger effect = lower value 0.96 | locus YBR009C, strain hhf1, stronger effect = lower value 0.979 | locus YBR021W, strain FUR4, stronger effect = lower value 0.985 | locus YBR023C, strain chs3, stronger effect = lower value 0.981 | locus YBR171W, strain sec66, stronger effect = lower value 0.981 | locus YBR229C, strain ROT2, stronger effect = lower value 0.985 | locus YBR231C, strain swc5, stronger effect = lower value 0.977 | locus YBR279W, strain paf1, stronger effect = lower value 0.985 | locus YCL011C, strain gbp2, stronger effect = lower value 0.994 | locus YCL016C, strain dcc1, stronger effect = lower value 0.968 | locus YCL029C, strain bik1, stronger effect = lower value 0.984 | locus YCL069W, strain vba3, stronger effect = lower value 1 | locus YCR088W, strain abp1, stronger effect = lower value 0.992 | locus YDL005C, strain med2, stronger effect = lower value 0.976 | locus YDL035C, strain GPR1, stronger effect = lower value 0.981 | locus YDL040C, strain nat1, stronger effect = lower value 0.97 | locus YDL074C, strain BRE1, stronger effect = lower value 1.01 | locus YDL101C, strain DUN1, stronger effect = lower value 0.979 | locus YDL185W, strain tfp1, stronger effect = lower value 0.981 | locus YDL192W, strain arf1, stronger effect = lower value 0.98 | locus YDR001C, strain nth1, stronger effect = lower value 0.977 | locus YDR069C, strain doa4, stronger effect = lower value 0.933 | locus YDR101C, strain arx1, stronger effect = lower value 1.02 | locus YDR159W, strain sac3, stronger effect = lower value 0.937 | locus YDR162C, strain NBP2, stronger effect = lower value 0.971 | locus YDR195W, strain ref2 0.975 | locus YDR297W, strain sur2, stronger effect = lower value 0.98 | locus YDR318W, strain mcm21, stronger effect = lower value 0.97 | locus YDR334W, strain swr1, stronger effect = lower value 0.954 | locus YDR335W, strain msn5, stronger effect = lower value 0.981 | locus YDR388W, stronger effect = lower value 0.976 | locus YDR392W, strain spt3, stronger effect = lower value 0.918 | locus YDR502C, strain sam2, stronger effect = lower value 0.985 | locus YEL003W, strain gim4, stronger effect = lower value 0.976 | locus YEL037C, strain rad23, stronger effect = lower value 0.969 | locus YEL061C, strain CIN8 (second series), stronger effect = lower value 0.965 | locus YEL061C, strain CIN8, stronger effect = lower value 0.996 | locus YER015W, strain faa2, stronger effect = lower value 0.992 | locus YER016W, strain bim1, stronger effect = lower value 0.996 | locus YER110C, stronger effect = lower value 0.968 | locus YER111C, strain swi4, stronger effect = lower value 0.99 | locus YER155C, strain BEM2 (second series), stronger effect = lower value 1.02 | locus YER155C, strain BEM2, stronger effect = lower value 0.982 | locus YER167W, strain BCK2, stronger effect = lower value 0.994 | locus YFR010W, strain ubp6, stronger effect = lower value 0.995 | locus YGL078C, strain dbp3, stronger effect = lower value 0.95 | locus YGL086W, strain mad1, stronger effect = lower value 1.01 | locus YGL167C, strain pmr1, stronger effect = lower value 0.976 | locus YGL173C, strain kem1, stronger effect = lower value 0.986 | locus YGL227W, strain vid30, stronger effect = lower value 0.983 | locus YGL240W, strain doc1, stronger effect = lower value 0.987 | locus YGL248W, strain PDE1, stronger effect = lower value 0.99 | locus YGL253W, strain hxk2, stronger effect = lower value 0.978 | locus YGR135W, strain pre9, stronger effect = lower value 0.947 | locus YGR252W, strain gcn5, stronger effect = lower value 0.956 | locus YHR013C, strain ard1, stronger effect = lower value 0.994 | locus YHR027C, strain rpn1, stronger effect = lower value 0.948 | locus YHR030C, strain SLT2, stronger effect = lower value 0.998 and 1 | locus YHR079C, strain IRE1 (second series), stronger effect = lower value 0.983 | locus YHR079C, strain IRE1, stronger effect = lower value 1 | locus YHR094C, strain hxt1, stronger effect = lower value 0.968 | locus YHR129C, strain ARP1, stronger effect = lower value 0.999 | locus YHR142W, strain chs7, stronger effect = lower value 0.98 | locus YHR200W, strain rpn10, stronger effect = lower value 0.986 | locus YIL066C, strain RNR3, stronger effect = lower value 0.989 | locus YIL073C, strain SPO22, stronger effect = lower value 0.933 | locus YIL125W, strain kgd1, stronger effect = lower value 0.978 | locus YIR030C, strain dcg1, stronger effect = lower value 0.984 | locus YJL092W, strain hpr5, stronger effect = lower value 0.977 | locus YJL095W, strain BCK1 (second series), stronger effect = lower value 0.981 | locus YJL095W, strain BCK1, stronger effect = lower value 0.981 and 1.01 | locus YJL115W, strain asf1, stronger effect = lower value 0.954 | locus YJL129C, strain trk1, stronger effect = lower value 0.97 | locus YJL134W, strain LCB3, stronger effect = lower value 0.983 | locus YJL154C, strain vps35, stronger effect = lower value 0.972 | locus YJL164C, strain tpk1, stronger effect = lower value 0.978 | locus YJL166W, strain qcr8, stronger effect = lower value 0.983 | locus YJL168C, strain set2, stronger effect = lower value 0.977 | locus YJL187C, strain SWE1 (second series), stronger effect = lower value 1.01 | locus YJR043C, strain POL32, stronger effect = lower value 1.03 | locus YJR066W, strain TOR1, stronger effect = lower value 0.957 | locus YJR075W, strain HOC1, stronger effect = lower value 1
